Laboratory results reported in PubChem BioAssay (Tox21).
Records with an inconclusive call do not appear. The source made the active and inactive calls. Calls follow the shape of the dose curve; as a rule, active = well fitted cell-killing curve with a large enough effect in the repeat runs; inconclusive = weak or mixed curves; inactive = flat fitted curve, though single readings scatter.

experiment: qHTS assay to identify small molecule antagonists of the estrogen related receptor (ERR) signaling pathway from Tox21 library - cell viability counter screen (AID 1224834); settings: ERR reporter cells viability, CellTiter-Fluor, 17.5 h; series mostly up to 92.4 µM; viability change, negative = cytotoxic: at the top concentration; also: nearly all actives have a fitted effect of over 30% in size
Description: National Center for Advancing Translational Sciences [NCATS]
NIH Chemical Genomics Center [NCGC]
U.S. Environmental Protection Agency [EPA]
National Institutes of Environmental Health Sciences [NIEHS]
National Toxicology Program [NTP]
U.S. Food and Drug Administration [FDA]
Estrogen related receptors (ERRs), the first orphan nuclear receptors discovered, play an important role in the control of cellular energy metabolism. ERRs are required for high-energy production in response to the environmental challenges. ERR-alpha was also identified as an adverse marker for breast cancer progression; ERR-alpha-positive tumors have a poor prognosis. To screen and to identify environmental compounds that perturb the ERR signaling pathways could provide valuable information for potential therapeutic or preventive measures in the treatment of metabolic disease. To differentiate true ERR antagonists or agonist from cytotoxic substances, the assay is multiplexed with cell viability assay.
Tox21 Assay Protocol Summary:
The ERR cells were dispensed at 2,000 cells/5 ul/well in 1536-well white plates using a Multidrop dispenser. After the assay plates were incubated at a 37 C/5% CO2 incubator for 6 hours, 23 nL of compounds dissolved in DMSO, positive and negative controls or DMSO only was transferred to the assay plate by a pin tool. The plates were incubated at 37 C for 17.5 hours. 1 ul/well of CellTiter-Fluor reagent was added into the assay plates using a Flying Reagent Dispenser. After 30-minute incubation at 37 C/5% CO2, the fluorescence intensity in the plates was measured using a ViewLux plate reader.
% is scaled to controls: 0 for no effect and ±100 for the full control effect; potency is read from the fitted curve at half-maximal effect.

| SMILES | Potency | viability change, negative = cytotoxic |
| --- | --- | --- |
| O=[N+]([O-])O.O=[N+]([O-])O.[Cd] | 9.69 µM (active) | – |
| ClCc1ccc(Cl)cc1Cl | – | 2.82% (inactive) |
| Clc1ccc(Oc2ccccc2)cc1 | – | 0.938% (inactive) |
| CC1(c2ccc(Oc3ccccc3)cc2)OC(=O)N(Nc2ccccc2)C1=O (stereo not given) | 27.5 µM (active) | – |
| O=C(CCl)C(Cl)Cl | 27.6 µM (active) | – |
| O=C(CCCN1CCC2(CC1)C(=O)NCN2c1ccccc1)c1ccc(F)cc1 | – | -0.303% [at 42.5 µM] (inactive) |
| C=CC(=O)N(C)C | – | -0.931% (inactive) |
| CCCCOP(=O)(CCCC)OCCCC | – | -5.69% (inactive) |
| c1ccc(OCC2CO2)cc1 (stereo not given) | – | 4.72% (inactive) |
| CC(C)CCCCCOC(=O)c1ccccc1C(=O)OCCCCCC(C)C | – | 1.7% (inactive) |
| CCc1ccccc1C | – | 3.02% (inactive) |
| ClC(Cl)=C(c1ccc(Cl)cc1)c1ccc(Cl)cc1 | inactive | – |
| CN(C)S(=O)(=O)N(SC(F)(Cl)Cl)c1ccccc1 | 30.6 µM (active) | – |
| S=C=Nc1cccc2ccccc12 | 67.9 µM (active) | – |
| N#CCc1ccc(Cl)cc1 | – | 1.13% (inactive) |
| COc1ccc(OC)c(C=O)c1 | – | -10.4% (inactive) |
| Nc1ccccc1C(=O)Oc1ccc2ccccc2c1 | – | -7.67% (inactive) |
| CCC[CH2][Sn]([CH2]CCC)([CH2]CCC)[O]C(=O)c1ccccc1 | 2.17 µM (active) | – |
| ClC1=C(Cl)[C@]2(Cl)[C@@H]3[C@@H]4C[C@@H]([C@H]5O[C@@H]45)[C@@H]3[C@@]1(Cl)C2(Cl)Cl | 54.5 µM (active) | – |
| O=C(Nc1ccc2[nH]ccc2c1)c1cc2cc(F)ccc2n1Cc1cccc(F)c1 | 61.1 µM (active) | – |

| SMILES | Potency | viability change, negative = cytotoxic |
| --- | --- | --- |
| COP(=O)(CCC(=O)NCO)OC | – | 1.35% (inactive) |
| CC(C)(C)C(O)/C(=C\c1ccc(Cl)cc1Cl)n1cncn1 (stereo not given) | 65.9 µM (active) | – |
| c1cc[c]([Sb]([c]2ccccc2)[c]2ccccc2)cc1 | – | -0.614% (inactive) |
| O=C/C(Cl)=C(/Cl)C(=O)O | – | -8.32% (inactive) |
| COc1ccc([N+](=O)[O-])cc1O | – | 3.51% [at 42.5 µM] (inactive) |
| N#C/C=C/c1ccccc1 | – | 1.56% (inactive) |
| CCOC(=O)CC(=O)CCl | – | -0.0896% (inactive) |
| CCCCCCCCCCCCCCCC[n+]1ccccc1 | 32 µM (active) [middle of 4 runs] | – |
| Cc1ccc(CCl)cc1 | – | 0.751% (inactive) |
| Cc1cc(C(C)(C)c2cc(C)c(O)c(C)c2)cc(C)c1O | 41.8 µM (active) | – |
| CCN(CC)C(=S)[S-].CCN(CC)C(=S)[S-].[Zn+2] | 3.41 µM (active) | – |
| CCC(C)c1cc(C(C)(C)C)cc(-n2nc3ccccc3n2)c1O (stereo not given) | – | -1.37% [at 42.5 µM] (inactive) |
| CC(C)CC(C)Nc1ccc(Nc2ccccc2)cc1 (stereo not given) | 60.1 µM (active) | – |
| C=CC(=O)OCCCCOC(=O)C=C | 54.5 µM (active) | – |
| C[C@]12CC[C@H]3[C@@H](CCC4=CC(=O)CC[C@@]43C)[C@@H]1CC[C@@H]2O | – | -11.4% (inactive) |
| CCS(=O)(=O)c1cccnc1S(=O)(=O)NC(=O)Nc1nc(OC)cc(OC)n1 | – | 2.02% (inactive) |
| CC(C)C(=O)Cl | – | 0.191% (inactive) |
| CC(=O)c1cc(C(C)(C)C)cc2c1CCC2(C)C | – | 0.494% (inactive) |
| CNC(C)Cc1ccc2c(c1)OCO2 (stereo not given) | – | 3.21% (inactive) |
| Cc1cccc(OP(=O)(Oc2cccc(C)c2)Oc2cccc(C)c2)c1 | – | 3.08% (inactive) |
